Article PMC5540273 (PLoS ONE, 2017)

These compounds were tested on T1, MEK1. Conditions: concentration: 1 μM, replicates: in singlicate; n = 1.
T1 construct: gene MAP2K1
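Note: KINOMEscan kinase panel screen.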

Row | Compound | %Inh [%]
1 | COc1ccc(Nc2nccc(N3CCC(NC(=O)Nc4cc(C)ccc4C)C3)n2)cc1 (centres unmarked) [GSK1379741] | 0
2 | CC(C)Oc1ccc2c(-c3ccnc(Nc4ccc(N5CCN(C)CC5)cc4)n3)cnn2n1 [GW696155] | 25
3 | O=C(c1ccc(-c2cc(-c3c[nH]nc3-c3ccccn3)ccn2)cc1)N1CCOCC1 [GW812171] | 31
4 | CN(C(=O)c1ccc(-c2cc(-c3c[nH]nc3-c3ccccn3)ccn2)cc1)C1CCOCC1 [GW810083] | 0
5 | O=C(Nc1cccc(-c2nn3ncccc3c2-c2ccnc(Nc3cccc(C(F)(F)F)c3)n2)c1)c1c(F)cccc1F [GSK299495] | 48
6 | Cl.Oc1cccc(Nc2ccnc3cc(-c4ccncc4)ccc23)c1 [GW494601] | 33
7 | O=c1cc(N2CCOCC2)nc2n(Cc3cccc(F)c3)ccn12 [GSK2297430] | 0
8 | COc1ccc(CNC(=O)NC2CCN(c3ccnc(Nc4ccc(OC)cc4)n3)C2)cc1 (centres unmarked) [GSK1379727] | 0
9 | CCc1nc(-c2cccc(C)c2)c(-c2ccnc(NCc3ccccc3)c2)s1 | 0
10 | CCc1ccnc(/C=C/c2n[nH]c3cc(Sc4ccccc4C(=O)NC)ccc23)c1 | 0
11 | Cc1nnc(-c2ccc(C)c(-c3ccc(C(=O)Nc4ccc(NS(C)(=O)=O)cc4)cc3)c2)o1 [GW702865] | 8
12 | Cc1nnc(-c2ccc3ncc(-c4ccc(S(C)=O)cc4)n3c2)o1 (centres unmarked) | 9
13 | CC(=O)Nc1ccc(COc2ccc(Nc3ccnc4cc(-c5ccccn5)ccc34)cc2)cc1.Cl [GW440148] | 51
14 | CCn1cnc2c(N)ncnc21 [GW345098] | 26
15 | Cc1nnc(-c2ccc3occ(-c4ccc(C(C)O)cc4)c3c2)o1 (centres unmarked) | 10
16 | O=c1cc(N2CCOCC2)nc2n(Cc3cccc(Cl)c3Cl)c(C3CC3)nn12 [GSK2358994] | 17
17 | O=C(NCCCN1CCOCC1)c1cccc(Nc2nccc(Nc3ccc(Oc4ccccc4)cc3)n2)c1 [GW663929] | 71
18 | [2H]C([2H])(c1cccc(C(F)(F)F)c1C)n1ccn2c(=O)nc(N3CCOCC3)cc12 [GSK2336394] | 0
19 | NS(=O)(=O)CCc1cccc(Nc2nccc(-c3c(-c4cccc(NC(=O)c5c(F)cccc5F)c4)nn4ccccc34)n2)c1 [GSK336735] | 82
20 | CN1c2ccc(NCc3ccc(F)cc3)cc2-c2c(cnn2C)S1(=O)=O | 7
21 | COCCNC(=O)c1ccc(-c2cc(C(=O)NC3CC3)cc(F)c2C)cc1 [GW868318] | 25
22 | N#Cc1ccc(-c2cc(-c3c[nH]nc3-c3ccccn3)ccn2)cc1 [GW693028] | 0
23 | O=C(NOCC1CC1)c1ccc(F)c(F)c1Nc1ccc(I)cc1Cl | 64

What follows are compounds tested on T2, MEK2. Conditions: concentration: 1 μM, replicates: in singlicate; n = 1.
T2 construct: gene MAP2K2

Row | Compound | %Inh [%]
24 | COc1ccc(Nc2nccc(N3CCC(NC(=O)Nc4cccc(C(C)=O)c4)C3)n2)cc1 (centres unmarked) [GSK1379731] | 0
25 | Fc1ccc(-c2nn3c(OCC(F)(F)F)cccc3c2-c2ccncc2)cc1 [GW514784] | 0
26 | Cc1cn2c(=O)cc(N3CCOCC3)nc2n1Cc1cccc(Cl)c1Cl [GSK2334006] | 0
27 | Fc1ccc(-c2ncn(CCCN3CCOCC3)c2-c2cccnc2)cc1 [SB-211743] | 44
28 | C[C@@H](Oc1cc(-n2cnc3ccc(NC(=O)NC(C)(C)C)cc32)sc1C(N)=O)c1ccccc1Cl [GSK346294] | 0
29 | Cc1ccc(C(=O)NCC(N)=O)cc1-n1c(C)cc(OCc2ccc(F)cc2F)c(Br)c1=O | 26
30 | c1ccc(-c2n[nH]cc2-c2ccnc3ccccc23)nc1 [GW271431] | 0
31 | O=C1Cc2cc(Nc3nc(NCc4cccc(S(=O)(=O)C(F)(F)F)c4)ncc3C(F)(F)F)ccc2N1 | 0
32 | NCC(NC(=O)c1cc(-c2cn[nH]c2)c(-c2ccnc3[nH]ccc23)s1)c1ccccc1.O=C(O)C(F)(F)F.O=C(O)C(F)(F)F (centres unmarked) [GSK1325775] | 11
33 | COc1ccc(Nc2nccc(N3CCC(NC(=O)Nc4cc(C)ccc4C)C3)n2)cc1 (centres unmarked) [GSK1379741] | 0
34 | CC(C)Oc1ccc2c(-c3ccnc(Nc4ccc(N5CCN(C)CC5)cc4)n3)cnn2n1 [GW696155] | 43
35 | O=C(c1ccc(-c2cc(-c3c[nH]nc3-c3ccccn3)ccn2)cc1)N1CCOCC1 [GW812171] | 46
36 | CN(C(=O)c1ccc(-c2cc(-c3c[nH]nc3-c3ccccn3)ccn2)cc1)C1CCOCC1 [GW810083] | 0
37 | O=C(Nc1cccc(-c2nn3ncccc3c2-c2ccnc(Nc3cccc(C(F)(F)F)c3)n2)c1)c1c(F)cccc1F [GSK299495] | 54
38 | Cl.Oc1cccc(Nc2ccnc3cc(-c4ccncc4)ccc23)c1 [GW494601] | 100
39 | O=c1cc(N2CCOCC2)nc2n(Cc3cccc(F)c3)ccn12 [GSK2297430] | 0
40 | COc1ccc(CNC(=O)NC2CCN(c3ccnc(Nc4ccc(OC)cc4)n3)C2)cc1 (centres unmarked) [GSK1379727] | 0

Row | Compound | %Inh [%]
41 | CC(C)(CN)c1nc(-c2ccc(Cl)c(O)c2)c(-c2ccncc2)[nH]1.O=C(O)C(F)(F)F [SB-477794] | 20
42 | CCc1nc(-c2cccc(C)c2)c(-c2ccnc(NCc3ccccc3)c2)s1 | 1
43 | CCc1ccnc(/C=C/c2n[nH]c3cc(Sc4ccccc4C(=O)NC)ccc23)c1 | 10
44 | Cc1nnc(-c2ccc(C)c(-c3ccc(C(=O)Nc4ccc(NS(C)(=O)=O)cc4)cc3)c2)o1 [GW702865] | 7
45 | Cc1nnc(-c2ccc3ncc(-c4ccc(S(C)=O)cc4)n3c2)o1 (centres unmarked) | 9
46 | CC(=O)Nc1ccc(COc2ccc(Nc3ccnc4cc(-c5ccccn5)ccc34)cc2)cc1.Cl [GW440148] | 70
47 | CCn1cnc2c(N)ncnc21 [GW345098] | 20
48 | Cc1nnc(-c2ccc3occ(-c4ccc(C(C)O)cc4)c3c2)o1 (centres unmarked) | 24
49 | O=c1cc(N2CCOCC2)nc2n(Cc3cccc(Cl)c3Cl)c(C3CC3)nn12 [GSK2358994] | 13
50 | O=C(NCCCN1CCOCC1)c1cccc(Nc2nccc(Nc3ccc(Oc4ccccc4)cc3)n2)c1 [GW663929] | 77
51 | [2H]C([2H])(c1cccc(C(F)(F)F)c1C)n1ccn2c(=O)nc(N3CCOCC3)cc12 [GSK2336394] | 0
52 | NS(=O)(=O)CCc1cccc(Nc2nccc(-c3c(-c4cccc(NC(=O)c5c(F)cccc5F)c4)nn4ccccc34)n2)c1 [GSK336735] | 76
53 | CN1c2ccc(NCc3ccc(F)cc3)cc2-c2c(cnn2C)S1(=O)=O | 27
54 | COCCNC(=O)c1ccc(-c2cc(C(=O)NC3CC3)cc(F)c2C)cc1 [GW868318] | 32
55 | N#Cc1ccc(-c2cc(-c3c[nH]nc3-c3ccccn3)ccn2)cc1 [GW693028] | 0
56 | O=C(NOCC1CC1)c1ccc(F)c(F)c1Nc1ccc(I)cc1Cl | 47
